Assay results taken from PubChem BioAssay (Tox21).
Inconclusive results are not listed. A call without a number means that no potency is given here. The source made the active and inactive calls. Unless noted, calls come from the whole dose curve.

Experiments:
[1] = Nuclear factor erythroid 2-related factor 2/antioxidant responsive element (Nrf2/ARE) small molecule agonists: qHTS cell viability counter screen in human keratinocytes (AID 1919968; active = well fitted curve in the direction sought with a large enough effect in the repeat runs; an effect the other way counts as inactive or inconclusive; note: nearly all actives have a fitted effect of over 55% in size; note: potency is the fitted concentration of half-maximal effect)
Procedure, shortened: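 In human HaCaT keratinocytes stably expressing an ARE-driven luciferase, compound exposure lasted 23 h at 37 C under 5% CO2. Viable cells are quantified with a protease-based fluorogenic reagent (CellTiter-Fluor) read 1 h after addition.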

[2] = biological target: Gonadotropin-releasing hormone receptor (Homo sapiens) (UniProt P30968); assay: Human gonadotropin-releasing hormone receptor (GnRHR) small molecule agonists, calcium flux assay in GnRHR-HEK293 cells (AID 1920063); note: nearly all actives have a fitted effect of over 35% in size
Procedure, shortened: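 Intracellular calcium rise is the read-out: engineered human GnRHR HEK293 cells, dye-loaded, are exposed to DMSO-dissolved compounds and fluorescence at Ex/Em 480/540 is tracked for 3 min.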

[3] = biological target: KiSS-1 receptor (Homo sapiens) (UniProt Q969F8); assay: Human kisspeptin (KISS1R) small molecule agonists, calcium flux assay in KISS1R-HEK293 cells (AID 1920064; active = well fitted curve in the direction sought with a large enough effect in the repeat runs; an effect the other way counts as inactive or inconclusive)
Procedure, shortened: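 Concentration-response testing used 15 concentrations in triplicate on human KISS1R-expressing HEK293 cells. Calcium-dependent fluorescence (Ex/Em 480/540) was followed kinetically for 3 min after compound transfer.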

[4] = G protein-coupled receptor (GPCR) small molecule agonists, calcium flux assay: HEK293 wild type cell line counter screen (AID 1920065)
Procedure, shortened: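 Fluorescence intensity signals activation. After overnight (18 h) culture and a 1 h calcium dye load at 37 C, compounds are added by pin tool and the plate read at 480/540 nm for 3 min in 1 s steps.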

[5] = p53 small molecule agonists, cell-based qHTS assay with human liver microsomes (AID 1963577);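 note: p53 response element beta-lactamase reporter cells with liver microsomes plus NADPH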
Procedure, shortened: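 16 h, 37 C exposure of p53RE-bla cells to compounds with human liver microsomes and NADPH (0.5 mg/mL final each); detection via LiveBLAzer mixture, 2 h dark at room temperature.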

[6] = p53 small molecule agonists, cell-based qHTS assay with human liver microsomes: qHTS cell viability counter screen (AID 1963579); note: nearly all actives have a fitted effect of over 45% in size
Procedure, shortened: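 In this multiplexed counter screen, the reporter plates were subsequently treated with CellTiter-Glo so that cell viability, reflected by luminescence, could be recorded for p53RE-bla cells dosed 16 h with compounds under microsomal activation (HLM and NADPH).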

[7] = p53 small molecule agonists, cell-based qHTS assay with rat liver microsomes: qHTS cell viability counter screen (AID 1963580); note: nearly all actives have a fitted effect of over 45% in size
Procedure, shortened: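 Cytotoxicity counter screen: intracellular ATP read by CellTiter-Glo luminescence in the p53 reporter wells. HCT-116 p53RE-bla cells were treated for 16 h at 37 C alongside rat liver microsomes and NADPH, each 0.5 mg/mL final.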

[8] = p53 small molecule agonists, cell-based qHTS assay: qHTS cell viability counter screen (AID 1963581); note: nearly all actives have a fitted effect of over 45% in size
Procedure, shortened: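 Luminescence from CellTiter-Glo, reflecting ATP content, serves as the cytotoxicity measure; it is taken after the 2 h reporter substrate step in HCT-116 p53RE-bla cells dosed for 16 h at 37 C.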

[9] = p53 small molecule agonists, cell-based qHTS assay (AID 1963582; active = well fitted activation curve with a large enough effect in the signal ratio in the repeat runs, not every such curve was filed as active; the % refers to the signal ratio)
Procedure, shortened: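 After plating, p53RE-bla cells sat 5 h in the incubator; compounds or DMSO vehicle were pinned in; a 16 h incubation at 37 C followed; FRET substrate was added and, 2 h later at RT, fluorescence was measured.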

[10] = biological target: 5-hydroxytryptamine receptor 2A (Homo sapiens) (UniProt P28223); assay: 5-hydroxytryptamine receptor 2A (HTR2A) small molecule antagonists, cell-based qHTS assay (AID 1963586); note: nearly all actives have a fitted effect of over 45% in size
Procedure, shortened: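 CHO cells stably expressing human HTR2A were plated for 18 h at 37 C, then loaded with calcium dye for 1 h. Compounds were preincubated 5 min at room temperature before DOI (4 nM solution) was added. Kinetic fluorescence was read for 3 min.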

[11] = biological target: Muscarinic acetylcholine receptor M1 (Homo sapiens) (UniProt P11229); assay: Cholinergic receptor muscarinic 1 (CHRM1) small molecule antagonists, cell-based qHTS assay (AID 1963588); note: nearly all actives have a fitted effect of over 40% in size
Procedure, shortened: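 Compounds were tested at 15 concentrations in three independent runs. Dye-loaded CHRM1-CHO cells were exposed 5 min at room temperature before stimulation by acetylcholine added at 50nM. Intracellular calcium was read kinetically on FDSS for 3 min.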

[12] = biological target: Muscarinic acetylcholine receptor M1 (Homo sapiens) (UniProt P11229); assay: Cholinergic receptor muscarinic 1 (CHRM1) small molecule agonists, cell-based qHTS assay (AID 1963589); note: nearly all actives have a fitted effect of over 35% in size
Procedure, shortened: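 Fluorescent calcium dye reports M1 activation in stably transfected CHO cells. Compounds, 15 concentrations, added after 1 h dye loading at 37 C; kinetic reading at 1 sec intervals.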

[13] = cAMP Responsive Elements (CRE) small molecule agonists, cell-based qHTS assay (AID 1963590)
Procedure, shortened: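 Compound exposure lasted 3 h at 37 C/5% CO2 in CRE-bla HEK 293T cells grown in assay medium with 10% dialyzed FBS and 25 mM HEPES. Reporter signal came from LiveBLAzer B/G FRET substrate, 2 h, room temperature.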

[14] = biological target: Beta-2 adrenergic receptor (Homo sapiens) (UniProt P07550); assay: Adrenergic beta2 receptor (ADRB2) small molecule antagonists, cell-based qHTS assay (AID 1963592); note: series mostly up to about 92 µM; nearly all actives have a fitted effect of over 50% in size
Procedure, shortened: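 Assay format: CHO-ADRB2 cells, 18-20hr seeding at 37C/5% CO2, then compound plus 1nM isoproterenol agonist mix for 0.5hr RT. Homogeneous time-resolved fluorescence cAMP detection after 1hr, expressed as 665/615 nm ratio.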

[15] = biological target: D(2) dopamine receptor (Homo sapiens) (UniProt P14416); assay: Dopamine D2 receptor (DRD2) small molecule antagonists, cell-based qHTS assay (AID 1963595; active = well fitted inhibition curve with a large enough effect in the signal ratio in the repeat runs, with a control signal flat; the % refers to the signal ratio)
Procedure, shortened: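 DRD2-HEK293; 0.1 mM Ro20-1724; cpd 10 min RT; NKH477 200 nM + quinpirole 12 nM, 30 min RT; HTRF cAMP (cAMP-d2/anti-cAMP cryptate), 665/620 nm ratio after 1 h.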

[16] = p53 small molecule agonists, cell-based qHTS assay with rat liver microsomes (AID 1963578)
Procedure, shortened: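 With rat liver microsomes and NADPH present (0.5 mg/mL final each), p53RE-bla cells are treated with compound for 16 h at 37 C. LiveBLAzer detection mixture is then applied for 2 h at room temperature in the dark.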

[17] = biological target: 5-hydroxytryptamine receptor 2A (Homo sapiens) (UniProt P28223); assay: 5-hydroxytryptamine receptor 2A (HTR2A) small molecule agonists, cell-based qHTS assay (AID 1963587); note: nearly all actives have a fitted effect of over 30% in size
Procedure, shortened: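 Kinetic calcium-flux fluorescence (2 min, 1 sec intervals) after compound addition in agonist mode. HTR2A-CHO cells were cultured 18 h, then dye-loaded 1 h at 37 C.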

[18] = biological target: Beta-2 adrenergic receptor (Homo sapiens) (UniProt P07550); assay: Adrenergic beta2 receptor (ADRB2) small molecule agonists, cell-based qHTS assay (AID 1963593);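 note: CHO cells stably overexpressing human ADRB2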
Procedure, shortened: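 CHO cells stably over-expressing ADRB2 were plated overnight at 37C, then dosed with compounds plus a stimulation mix containing 100uM IBMX and 25uM Ro-20-1724 for 0.5hr at room temperature. cAMP was measured by HTRF competition, 1hr.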

[19] = biological target: D(2) dopamine receptor (Homo sapiens) (UniProt P14416); assay: Dopamine D2 receptor (DRD2) small molecule agonists, cell-based qHTS assay (AID 1963594); note: nearly all actives have a fitted effect of over 35% in size
Procedure, shortened: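 cAMP accumulation in DRD2-HEK293 cells measured by HTRF after 1 h detection; compounds added 10 min before NKH477 (200nM […]) forskolin-analogue stimulation, 30 min at room temperature, with Ro20-1724 present at 0.1 mM final.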

[20] = cAMP Responsive Elements (CRE) small molecule antagonists, cell-based qHTS assay (AID 1963591; active = well fitted inhibition curve with a large enough effect in the signal ratio in the repeat runs, not every such curve was filed as active; the % refers to the signal ratio)
Procedure, shortened: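 Stimulation used NKH477 at a final 0.25 uM for 3 h in compound-treated CRE-bla HEK293T cells, seeded 18 h beforehand. Reporter activity was measured with LiveBLAzer B/G FRET substrate after 2 h at room temperature.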

Sequence of Muscarinic acetylcholine receptor M1 (Homo sapiens) (P11229 whole entry, looked up): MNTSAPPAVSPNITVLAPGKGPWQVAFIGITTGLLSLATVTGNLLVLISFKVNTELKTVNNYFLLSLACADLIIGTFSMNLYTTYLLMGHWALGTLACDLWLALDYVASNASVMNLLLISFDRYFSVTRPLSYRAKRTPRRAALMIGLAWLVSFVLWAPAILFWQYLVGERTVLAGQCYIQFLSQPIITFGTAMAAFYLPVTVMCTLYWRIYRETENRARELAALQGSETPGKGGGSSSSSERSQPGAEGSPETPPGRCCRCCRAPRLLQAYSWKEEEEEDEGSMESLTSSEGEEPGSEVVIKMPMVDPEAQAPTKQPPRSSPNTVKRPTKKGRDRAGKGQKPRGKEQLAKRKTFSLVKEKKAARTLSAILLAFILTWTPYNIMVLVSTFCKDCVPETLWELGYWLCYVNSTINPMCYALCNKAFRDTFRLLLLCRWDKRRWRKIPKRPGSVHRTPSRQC
Sequence of D(2) dopamine receptor (Homo sapiens) (P14416 whole entry, looked up): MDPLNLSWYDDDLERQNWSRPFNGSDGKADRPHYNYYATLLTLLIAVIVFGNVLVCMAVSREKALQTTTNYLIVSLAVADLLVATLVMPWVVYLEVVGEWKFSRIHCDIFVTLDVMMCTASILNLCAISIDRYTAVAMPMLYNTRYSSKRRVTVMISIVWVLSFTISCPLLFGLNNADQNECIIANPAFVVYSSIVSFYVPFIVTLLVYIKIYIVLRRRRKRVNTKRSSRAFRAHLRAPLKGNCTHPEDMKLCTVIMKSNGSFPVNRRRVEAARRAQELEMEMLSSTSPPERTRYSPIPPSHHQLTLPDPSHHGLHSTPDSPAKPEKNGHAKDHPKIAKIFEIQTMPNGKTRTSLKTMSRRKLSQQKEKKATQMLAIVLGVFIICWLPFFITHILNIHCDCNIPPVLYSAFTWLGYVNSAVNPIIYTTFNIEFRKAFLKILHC
Sequence of Beta-2 adrenergic receptor (Homo sapiens) (P07550 whole entry, looked up): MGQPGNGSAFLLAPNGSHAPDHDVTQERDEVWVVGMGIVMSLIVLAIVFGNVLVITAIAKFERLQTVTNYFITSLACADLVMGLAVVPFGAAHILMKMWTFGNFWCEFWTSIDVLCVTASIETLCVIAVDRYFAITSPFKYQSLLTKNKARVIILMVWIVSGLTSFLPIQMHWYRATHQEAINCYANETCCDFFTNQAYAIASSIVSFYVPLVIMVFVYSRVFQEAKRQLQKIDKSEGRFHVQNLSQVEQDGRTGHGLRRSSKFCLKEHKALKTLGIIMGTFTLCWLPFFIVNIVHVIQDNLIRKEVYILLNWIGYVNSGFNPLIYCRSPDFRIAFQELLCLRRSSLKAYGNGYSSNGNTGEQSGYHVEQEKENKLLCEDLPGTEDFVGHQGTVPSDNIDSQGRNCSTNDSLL
Sequence of 5-hydroxytryptamine receptor 2A (Homo sapiens) (P28223 whole entry, looked up): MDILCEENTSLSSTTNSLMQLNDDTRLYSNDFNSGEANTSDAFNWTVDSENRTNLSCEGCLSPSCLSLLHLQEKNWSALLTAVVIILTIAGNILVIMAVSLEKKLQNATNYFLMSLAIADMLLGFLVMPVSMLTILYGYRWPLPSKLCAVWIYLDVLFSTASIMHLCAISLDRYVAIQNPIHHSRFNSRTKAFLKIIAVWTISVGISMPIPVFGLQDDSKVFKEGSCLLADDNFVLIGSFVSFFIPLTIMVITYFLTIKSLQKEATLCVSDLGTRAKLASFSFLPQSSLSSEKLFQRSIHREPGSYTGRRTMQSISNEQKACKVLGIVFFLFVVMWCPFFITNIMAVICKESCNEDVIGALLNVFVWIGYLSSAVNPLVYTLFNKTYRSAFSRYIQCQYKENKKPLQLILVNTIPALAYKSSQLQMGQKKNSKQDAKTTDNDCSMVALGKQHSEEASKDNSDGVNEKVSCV
Sequence of KiSS-1 receptor (Homo sapiens) (Q969F8 whole entry, looked up): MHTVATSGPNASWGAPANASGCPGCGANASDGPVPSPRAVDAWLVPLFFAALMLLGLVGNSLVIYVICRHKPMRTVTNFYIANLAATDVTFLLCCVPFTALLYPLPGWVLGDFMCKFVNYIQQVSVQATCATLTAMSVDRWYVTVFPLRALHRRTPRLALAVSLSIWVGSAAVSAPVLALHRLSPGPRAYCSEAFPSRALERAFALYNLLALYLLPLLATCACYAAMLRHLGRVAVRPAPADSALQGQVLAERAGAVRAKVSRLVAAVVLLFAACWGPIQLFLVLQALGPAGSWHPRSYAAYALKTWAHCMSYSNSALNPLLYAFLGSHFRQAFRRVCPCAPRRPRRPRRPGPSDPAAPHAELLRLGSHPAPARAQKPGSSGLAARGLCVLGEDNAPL
Sequence of Gonadotropin-releasing hormone receptor (Homo sapiens) (P30968 whole entry, looked up): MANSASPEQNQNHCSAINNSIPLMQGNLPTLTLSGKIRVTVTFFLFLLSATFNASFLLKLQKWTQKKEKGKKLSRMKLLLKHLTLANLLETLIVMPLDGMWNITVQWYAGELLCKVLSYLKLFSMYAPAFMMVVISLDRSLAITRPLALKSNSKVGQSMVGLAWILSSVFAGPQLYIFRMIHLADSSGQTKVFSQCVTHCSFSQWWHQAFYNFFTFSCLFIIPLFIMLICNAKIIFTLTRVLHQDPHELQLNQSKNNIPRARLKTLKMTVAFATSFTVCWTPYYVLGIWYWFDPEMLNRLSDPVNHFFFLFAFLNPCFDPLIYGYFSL

| SMILES | Potency [1] | Potency [2] | Potency [3] | Potency [4] | Potency [5] | Potency [6] | Potency [7] | Potency [8] | Potency [9] | Potency [10] | Potency [11] | Potency [12] | Potency [13] | Potency [14] | Potency [15] | Potency [16] | Potency [17] | Potency [18] | Potency [19] | Potency [20] |
| --- | --- | --- | --- | --- | --- | --- | --- | --- | --- | --- | --- | --- | --- | --- | --- | --- | --- | --- | --- | --- |
| N=C(N)N | inactive | inactive | inactive | inactive | inactive | inactive | inactive | inactive | inactive | inactive | inactive | inactive | inactive | inactive | inactive |  |  |  |  |  |
| O=[N+]([O-])c1cccc(S(=O)(=O)O)c1 | inactive | inactive | inactive | inactive | inactive |  |  | inactive | inactive | inactive | inactive | inactive |  | inactive | inactive | inactive | inactive | inactive | inactive |  |
| CCCCCCCCCC(C)C=O (stereo not given) | inactive | inactive | inactive | inactive | inactive |  | inactive |  |  | inactive | inactive | inactive |  | inactive | inactive | inactive | inactive |  | inactive | inactive |
| Nc1nc2ccccc2n1Cc1ccc(F)cc1 | inactive | inactive | inactive | inactive | inactive |  | inactive | inactive | inactive |  | inactive | inactive | inactive | inactive | inactive | inactive | inactive |  | inactive | inactive |
| CCOC(=O)/C=C/c1ccccc1 | inactive | inactive | inactive | inactive | inactive | inactive |  | inactive | inactive | inactive | inactive | inactive | inactive | inactive | inactive | inactive |  | inactive | inactive | inactive |
| C=CC(=O)OCCC#N | inactive | inactive | inactive | inactive | inactive | inactive | inactive | inactive | inactive | inactive | inactive | inactive | inactive | inactive | inactive |  | inactive | inactive | inactive | inactive |
| CC(=O)Nc1cccc(N)c1 | inactive | inactive | inactive | inactive | inactive | inactive |  |  | inactive |  | inactive | inactive | inactive | inactive | inactive | inactive | inactive |  | inactive | inactive |
| CCN(CC)CCNC(=O)c1c(C)[nH]c(/C=C2\C(=O)Nc3ccc(F)cc32)c1C | 29.8 µM (active) | inactive | inactive | inactive | inactive | inactive |  | inactive | inactive |  |  | inactive | inactive |  |  | inactive | inactive |  |  | inactive |
| CC(CO)(CO)CO | inactive | inactive | inactive | inactive | inactive | inactive |  | inactive |  | inactive | inactive | inactive | inactive | inactive |  | inactive | inactive |  | inactive | inactive |
